From PubChem BioAssay AID2289 (National Center for Advancing Translational Sciences (NCATS), 2010) come the findings set out here.

The campaign covered roughly 340,000 compounds. About 3,300 (0.97%) were called active. About 9% were inconclusive and are not listed. Calls come from the whole dose curve; as a rule, active = well fitted inhibition curve with a large enough effect; inconclusive = small, poorly fitted or top-dose-only effect, or effect the other way; inactive = flat fitted curve, though single readings scatter. The list shows a part of the results.
Potency is the fitted concentration of half-maximal effect.

The nature of this test: qHTS Assay for Modulators of miRNAs and/or Inhibitors of miR-21. Note: nearly all actives have a fitted effect of over 55% in size. The following applies: HeLa miR-21-FLuc reporter, luciferase luminescence, 48 h; actives lower the signal. A digest of the protocol: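 HeLa cells endogenously expressing miR-21, stably carrying CMV-driven firefly luciferase with a downstream miR-21 binding site, 2000 cells/well. Titrations up to approximately 40 uM, 48 hours; luciferase luminescence read.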
In general terms: Quantitative high-throughput screening tests each substance at several concentrations.
As to `Cc1ccc(NC(=O)c2ncn(-c3ccccc3)n2)cc1Cl`, the Potency is 3.29 µM (active).

In the case of `Nc1nc(-c2cc3ccccc3o2)cs1`, the Potency is 2.33 µM (active). Regarding `c1ccc(-c2csc(Nc3ncccn3)n2)cc1`, the Potency was 0.208 µM (active).

Regarding `CC(C)(C)c1ccc(SCCc2ccccn2)cc1`, the Potency was 6.56 µM (active). On to `CCCCSc1ncc(C(=O)OCC)c(N)n1`, for which the Potency is 1.31 µM (active). As for `COc1ccc(NC(=O)c2cc3ccccc3o/c2=N\NS(=O)(=O)c2ccc(C)cc2)cc1`, the Potency is 3.29 µM (active). Turning to `C(=N\Nc1ccccn1)/c1ccc(N2CCOCC2)cc1`, the Potency is 1.85 µM (active). In the case of `Cc1ccc(NC(=O)NC(=O)N(C2CCCCC2)S(=O)(=O)c2ccccc2)cc1`, the Potency was 16.5 µM (active). As to `CCOc1ccc2c(c1)C(c1ccc(C)cc1)=NNC(c1ccc(C)cc1)=N2`, the Potency was 8.26 µM (active). On to `COCCN1CCN(C(=O)c2cc(COc3cc(C)ccc3C)on2)CC1`, for which the Potency was 11.7 µM (active). For the compound `Cc1cc(N)n2ncc(-c3ccccc3)c2n1`, the Potency was 3.29 µM (active). Turning to `O=C1/C(=C/c2cccs2)CCC/C1=C\c1cccs1`, the Potency was 1.65 µM (active). For the compound `COc1ccc(Cl)cc1-c1nc(-c2ccc(NC(=O)c3cccs3)cc2)no1`, the Potency was 7.36 µM (active).

With `COc1ccc(N=Nc2ccc3ccccc3c2)c(O)c1`, the Potency was 0.233 µM (active). With `CCNC(=O)CCCOc1ccc(Cl)cc1Cl`, the Potency is 16.5 µM (active). Take `COc1cccc(/C(C)=N/N=C(\C)c2cccc(OC)c2)c1`: the Potency was 4.14 µM (active). On to `CCOC(=O)c1cn2nc(Oc3ccccc3)ccc2n1`, for which the Potency is 5.85 µM (active). In the case of `CCOc1ccc(C2=NNC(c3cccs3)=Nc3ccc(OC)cc32)cc1OCC` it was 18.5 µM (active).

Turning to `Cc1ccc(-c2nn(-c3ccccc3)cc2CO)o1`, the Potency is 1.47 µM (active).

Consider `CC1=NN(C(N)=S)C(=O)C1N=Nc1cccc(Cl)c1` (stereo not drawn), for which the Potency was 7.36 µM (active). Consider `N/C(=N\O)c1ccc(N2CCN(c3ncccc3C(F)(F)F)CC2)nc1`, for which the Potency is 4.65 µM (active). In the case of `Cc1c(C(=O)N2C[C@@H](C)O[C@@H](C)C2)oc2c(F)cccc12`, the Potency was 13.1 µM (active). For `O=C(CSc1nc2ccccc2o1)c1cc2ccccc2oc1=O`, the Potency is 14.7 µM (active). For `CCc1ccccc1NC(=O)CSc1nc(C)c(C(=O)Nc2ccccc2)c(-c2ccc(Cl)cc2)c1C#N`, the Potency is 23.3 µM (active). For `CC1=NN(C(N)=S)C(=O)C1N=Nc1ccc(C)cc1C` (stereo not drawn), the Potency is 3.69 µM (active). Regarding `Cc1c(C(=O)NNC(=S)Nc2cccc(Cl)c2)nnn1-c1ccccc1`, the Potency is 16.5 µM (active). For `COc1cc(NC(=O)c2ccccc2Cl)ccc1NC(=O)c1ccco1`, the Potency is 2.93 µM (active).

As to `Cc1cccc(NC(=S)NNC(=O)c2csc(C(C)C)c2)c1`, the Potency was 3.69 µM (active).

As to `Nc1ccccc1C(=O)NNC1=C(C(=O)C(F)(F)F)CCC1`, the Potency was 5.21 µM (active). With `COc1ccccc1NC(=O)c1cc2ccccc2o1`, the Potency is 2.93 µM (active). Regarding `CCC(=O)Nc1cccc(NC(=S)NC(=O)c2cc3ccccc3o2)c1`, the Potency is 0.585 µM (active). As for `COc1ccccc1CCCNC(=O)C1CCC(=O)N(Cc2ccccc2F)C1` (stereo not drawn), the figure is 14.7 µM (active); as for `Cc1ccc(Nc2nc(C3CC3)cs2)cc1`, 1.65 µM (active).

With `Cc1cc(C)n2nc(SCC3COc4ccccc4O3)nc2n1` (stereo not drawn), the Potency was 16.5 µM (active). In the case of `CN(C)c1ccc(-c2nnc(-c3cccnc3)o2)cc1`, the Potency is 1.31 µM (active). Consider `CCc1cc(C(=O)NNC(=S)Nc2cccc(C)c2)cs1`, for which the Potency is 4.14 µM (active).

As to `C=CCSc1ncc(C(=O)OCC)c(N)n1`, the Potency was 16.5 µM (active).

With `Cc1cccc(-c2nsc(SCC(=O)Nc3ccc4c(c3)OCO4)n2)c1`, the Potency is 13.1 µM (active). `CCCC(=O)Nc1ccc2c(c1)Cc1ccccc1-2`: the Potency is 1.85 µM (active).

Take `Brc1ccc(-c2csc(NC3=NCCCCC3)n2)cc1`: the Potency was 10.4 µM (active). Consider `Cc1ccnc(Nc2nc(-c3ccc(O)c(O)c3)cs2)c1`, for which the Potency was 4.65 µM (active).

For the compound `Cc1nc2c(-c3ccc(F)cc3)cnn2c(N)c1-c1ccc(F)cc1`, the Potency is 0.414 µM (active). `Fc1ccc(/C=N/Nc2ncnc3nc[nH]c23)cc1F`: the Potency is 4.14 µM (active).

Regarding `COc1ccc(/C(N)=N/OC(=O)c2ccco2)cc1OC`, the Potency is 1.85 µM (active).

For the compound `O=C(CC1Sc2ccccc2NC1=O)c1ccc(Br)cc1` (stereo not drawn), the Potency is 8.26 µM (active).

As to `O=C(NC1CCCCC1)c1ccc(-c2ccccc2[N+](=O)[O-])o1`, the Potency is 1.17 µM (active). With `CCn1c(=NC(=O)c2ccc3c(c2)OCCO3)sc2c(C)ccc(OC)c21`, the Potency is 1.31 µM (active). For `CCS(=O)(=O)c1ccc2oc(Nc3ccccc3Cl)nc2c1`, the Potency was 1.85 µM (active). On to `N#Cc1ccccc1OCC(=O)NC(=O)NCc1ccco1`, for which the Potency was 6.56 µM (active). In the case of `COc1cc2ccccc2cc1C(=O)Nc1ccc(C)cn1` it was 0.656 µM (active); in that of `COc1ccc(C(=O)N=c2sc3c(C)ccc(OC)c3n2C)cc1`, 0.185 µM (active); in that of `C/C(=N\Nc1ccc(Cl)c(C(=O)O)c1)c1ccccn1`, 16.5 µM (active). Consider `Cc1ccc(-c2nnc3ccccc3c2C(=O)Nc2ccc(F)cc2)cc1`, for which the Potency was 6.56 µM (active). With `COc1cccc(OCc2cc(C(=O)NCc3ccccn3)no2)c1`, the Potency is 13.1 µM (active).

For the compound `O=C(N=C1c2ccccc2CN1c1ccc(F)c(Cl)c1)c1cccnc1Cl`, the Potency was 6.56 µM (active). Consider `Clc1ccc(/C=N/Nc2ncnc3nc[nH]c23)cc1`, for which the Potency was 1.65 µM (active). `Oc1ccc(/C=N/Nc2ccc(C(F)(F)F)cn2)cc1O`: the Potency is 10.4 µM (active). Regarding `O=C(Cc1cccs1)N/N=C/C=C/c1ccccc1[N+](=O)[O-]`, the Potency is 6.56 µM (active).

As for `COc1ccc(/C=N/Nc2ccc(C(=O)O)cc2)cc1Br`, the Potency was 0.104 µM (active). With `COC(=O)Nc1ccc2c(c1)ncn2C1CCCCC1`, the Potency is 18.5 µM (active).

Turning to `CNC(=O)c1ccc(NC(=O)/C=C/c2cccc(F)c2)cc1`, the Potency was 10.4 µM (active). `Cc1nn(C(=O)c2cccs2)c(N)c1-c1ccccc1`: the Potency is 5.21 µM (active). Consider `Cc1nnc(SCc2ccccc2)c2cc3sccc3n12`, for which the Potency is 14.7 µM (active). As to `CCn1cnc2cc(NCc3ccc(Cl)cc3)ccc21`, the Potency was 3.69 µM (active). As for `Cc1cccc(OCCn2nnc3sc4c(c3c2=O)CCCC4)c1`, the Potency is 18.5 µM (active).

On to `N#Cc1ccccc1NC(=O)c1ccc2c(Cl)c3c(nc2c1)CCCC3`, for which the Potency is 2.93 µM (active).

As for `CCCCCCOC(=O)c1ccc(OC(=O)c2cccnc2)cc1`, the Potency is 6.56 µM (active). Regarding `CC(=O)Nc1ccccc1C(=O)C(=O)Nc1ccc(C)c(F)c1`, the Potency is 2.33 µM (active). In the case of `NS(=O)(=O)c1cccc(NC(=O)CCSc2ccccc2Cl)c1` it was 10.4 µM (active); in that of `CN1CCN(c2ccc(NC(=O)c3sc4ccccc4c3Cl)cc2)CC1`, 1.17 µM (active); in that of `O=c1c2ccccc2nnn1CSc1nc2ccccc2[nH]1`, 4.65 µM (active).

As to `O=C(c1cc(-c2cccc(Cl)c2)on1)N1CCCC1`, the Potency is 3.69 µM (active).

With `COc1ccc(NC(=O)c2noc3c2CCCC3)cc1Cl`, the Potency was 0.369 µM (active). Turning to `CNc1oc(/C=C/c2ccccc2)nc1C#N`, the Potency is 3.29 µM (active). For `CC(=O)Nc1cc(C(=O)OCC(=O)c2ccc(C)cc2)ccc1C`, the Potency is 10.4 µM (active). Consider `CN(C)c1ccc(N=Nc2cccc3ccoc23)cc1`, for which the Potency was 0.826 µM (active). With `COc1ccc(-c2c(C)nn(-c3ccccc3)c2N)cc1`, the Potency was 5.21 µM (active). As for `O=C(NCCc1cccs1)c1ccc(Cl)c(Cl)c1`, the Potency was 2.07 µM (active). In the case of `Cc1c(C(=O)N2CCc3ccccc32)oc2ccccc12`, the Potency was 0.736 µM (active). Turning to `COc1ccccc1/C=C/C1=NC(=C\N(C)C)/C(=O)O1`, the Potency was 14.7 µM (active). In the case of `O=C(O)c1cc(N/N=C/c2cccs2)ccc1Cl`, the Potency is 1.85 µM (active). `O=C(COC(=O)c1cc2ccccc2oc1=O)Nc1ccc(F)cc1F`: the Potency is 6.56 µM (active). Regarding `CCN(CC)c1ccc(N=Nc2nn(C)c(C)c2[N+](=O)[O-])cc1`, the Potency is 0.736 µM (active). Take `O=C(Nc1ccc(F)cc1)c1c(Cl)nc2ccccn12`: the Potency was 16.5 µM (active). In the case of `O=C(Cn1nnc(-c2ccc3c(c2)OCO3)n1)Nc1ccccc1C(=O)O`, the Potency was 14.7 µM (active). With `N/C(=N\OC(=O)c1ccco1)c1cccc(Br)c1`, the Potency was 3.69 µM (active). With `O=C(Nc1cccc2ccccc12)c1ccccc1`, the Potency is 6.56 µM (active).

Take `Cc1nnc2n(c1=O)N=C(c1ccc(Cl)cc1)CS2`: the Potency was 1.65 µM (active). Regarding `O=C(OCCOc1ccccc1)c1n[nH]c2ccccc12`, the Potency is 1.47 µM (active).

Consider `CCC(=O)Nc1ccc2c(c1)ncn2-c1ccc(C)cc1`, for which the Potency is 5.21 µM (active). Take `COc1ccc(-c2c(C)nc3c(-c4ccccn4)cnn3c2N)cc1`: the Potency was 0.261 µM (active). With `Clc1ccccc1OCc1nnc(-c2ccccc2)o1`, the Potency is 7.36 µM (active). Take `C=CCN1N=C(/C=C/c2ccc(OC)cc2)CCC1=O`: the Potency was 14.7 µM (active). Turning to `O=C(CCCC(=O)c1ccc(F)cc1)c1ccc(F)cc1`, the Potency is 3.29 µM (active). As for `COc1ccc(OCCn2c(=O)sc3ccccc32)cc1`, the Potency was 14.7 µM (active). Regarding `CCOC(=O)N/N=C1\CCc2ccccc21`, the Potency was 11.7 µM (active).

As to `Brc1ccccc1OCCCn1cnc2ccccc21`, the Potency is 1.85 µM (active). In the case of `COc1ccc(CNC(=O)Nc2cccc(Cl)c2)cc1`, the Potency is 3.69 µM (active). Take `CCCc1nnc(NC(=O)Nc2ccccc2OC)s1`: the Potency was 16.5 µM (active). `Cc1ccc(Cl)c(OCC(=O)Nc2cccnc2)c1`: the Potency is 3.29 µM (active). As for `Cc1ccccc1NC(=O)c1ccc2ccccc2c1`, the figure is 5.21 µM (active); as for `CNC(=O)c1sc(-c2ccc(Cl)cc2)nc1C`, 6.56 µM (active); as for `CCCOc1ccc(/C=N/Nc2ccc(C(=O)O)cc2)c(OCCC)c1`, 16.5 µM (active). As for `COc1ccc(C2=NN(c3ccc(C(=O)O)cc3)C(c3ccc(OC)c(OC)c3)C2)cc1` (stereo not drawn), the Potency was 18.5 µM (active). Regarding `Cc1cccc(-n2nnc(-c3nc(-c4cccs4)no3)c2N)c1`, the Potency was 0.329 µM (active). As for `O=C(c1ccc(-c2cccc(C(F)(F)F)c2)o1)N1CCOCC1`, the figure is 14.7 µM (active). On to `Cc1ccccc1-c1nnc(SCc2ccccc2)o1`, for which the Potency was 5.21 µM (active).

For the compound `CCC(=O)Nc1nnc(/C=C/c2ccc(OC)cc2)s1`, the Potency is 11.7 µM (active).
